# Source: PubChem (National Center for Advancing Translational Sciences (NCATS))
# PLK1 PBD block: blocks phosphopeptide binding to human PLK1 polo-box domain. P53350. Plk1 PBD binding of FITC phosphopeptide, fluorescence polarization. Potency, µM, actives largely listed as inhibitors. hit rate 2.8% among 360,000. AID 720504; note: series mostly up to about 57 µM; nearly all actives have a fitted effect of over 65% in size
# Target sequence (P53350 whole entry, looked up, the tested form may be a part): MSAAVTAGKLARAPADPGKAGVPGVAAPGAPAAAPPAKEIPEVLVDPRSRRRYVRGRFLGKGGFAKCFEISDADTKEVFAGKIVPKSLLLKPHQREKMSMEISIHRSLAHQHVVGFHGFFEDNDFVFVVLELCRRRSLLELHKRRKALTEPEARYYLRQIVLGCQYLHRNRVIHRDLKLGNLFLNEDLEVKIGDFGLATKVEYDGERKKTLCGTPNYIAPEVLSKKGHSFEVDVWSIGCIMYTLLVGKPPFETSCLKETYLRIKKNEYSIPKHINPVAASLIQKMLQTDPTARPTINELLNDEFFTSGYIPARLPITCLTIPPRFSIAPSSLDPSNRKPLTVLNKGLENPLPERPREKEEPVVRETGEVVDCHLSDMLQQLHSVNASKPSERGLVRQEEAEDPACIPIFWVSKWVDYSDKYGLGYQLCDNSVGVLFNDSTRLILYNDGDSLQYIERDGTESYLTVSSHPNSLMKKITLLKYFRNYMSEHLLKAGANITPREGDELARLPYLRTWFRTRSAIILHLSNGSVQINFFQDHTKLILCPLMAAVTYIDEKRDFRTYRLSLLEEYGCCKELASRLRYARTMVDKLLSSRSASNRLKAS
# VDR inh: inhibitors of human vitamin D receptor; Potency, µM, hits mostly inhibitors; VDR-SRC2-3 peptide fluorescence polarization, 2 h; AID 504847; hit rate 0.93% among 400,000; P11473
#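 Fluorescence polarization assay measuring small-molecule disruption of VDR binding to the coregulator peptide SRC2-3. Compounds were pin-transferred (23 nl) into the reagent mix and incubated 2 h at room temperature before reading.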
# Sfp inh: Sfp phosphopantetheinyl transferase inhibition. AID 1490. Biochemical Sfp PPTase activity, qHTS. hit rate 3.5% among 310,000. Potency, µM, usual class: inhibitors;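 note: the enzyme is Sfp with the accession as filed and its product quenches rhodamine fluorescence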
#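 Buffer: 50 mM Hepes-Na pH 7.6, 10 mM MgCl2, 0.01% Nonidet P-40, 0.01% BSA. Enzyme 15 nM, pre-exposed to compound 15 min; substrates then added and fluorescence change tracked over 30 min.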
# G9a inh: blocks human histone lysine methyltransferase G9a. G9a H3K9 monomethylation, AlphaScreen, 2 h. Potency, µM (top dose mostly 102 µM), usual class: inhibitors. hit rate 8.8% among 350,000. AID 504332; note: nearly all actives have a fitted effect of over 75% in size
#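 Readings reflect AlphaScreen signal from monomethyl-H3K9 antibody detection. HMT at 20 nM; substrate b-H3K9 500 nM; cofactor SAM 20 uM; 2 h RT reaction; compounds tested as titrations in qHTS with 15 min preincubation.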
# MmCpn inh: blocks the Methanococcus maripaludis chaperonin Mm-Cpn; purified Mm-Cpn ATPase, ADP Transcreener TR-FRET; hit rate 0.031% among 330,000; AID 504842; Potency, µM (highest dose often 76.9 µM), hits mostly inhibitors; note: nearly all actives have a fitted effect of over 80% in size
#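 Inhibition of chaperonin ATP hydrolysis is measured as reduced ADP production, detected by competitive TR-FRET in which signal falls with ADP. Final enzyme 25 nM and ATP 10 uM, reacted 30 min at 37°C.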
# CCT modulator: modulators of cytosolic chaperonin (CCT/TRiC) activity; purified chaperonin ATPase assay, HTRF ADP detection, 30 min; activity change, % (test concentration not listed), hits read low; hit rate 0.3% among 360,000; in the data active = activity change below about -30%
#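 Enzyme 40 or 20 nM (batch-dependent) in Tris pH 7.4/KCl/MgCl2/DTT; cpd 76 uM single point; ATP 10 uM; 30 min 37 °C; Transcreener ADP HTRF detection, 30 min RT; ratio 665/615.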
# A number is an active result; n = inactive; u = inconclusive; x = no result given; [ ] = remark or other dose. Most compounds without a hit are left out; they make up all but 10% or so of the library. Unless noted, calls come from the whole dose curve; as a rule, active = well fitted curve in the direction sought with a large enough effect; inconclusive = small, poorly fitted or top-dose-only effect, or another doubt; inactive = no such curve, though single readings can be large; an effect the other way counts as inactive or inconclusive.
SMILES,PLK1 PBD block,VDR inh,Sfp inh,G9a inh,MmCpn inh,CCT modulator
O=C(O)c1ccc(-c2ccc(/C=C3\NC(=O)N(Cc4ccc(Cl)cc4)C3=O)o2)cc1,u,n,n,50µM,n,n
COc1cccc(OCC(=O)NC2CC(=O)N(c3cccc(OC)c3)C2)c1 (stereo unspecified),x,n,x,n,x,x
Cc1ccc(-c2nc3[nH]c(=O)cc(NC(=O)C(C)C)n3n2)cc1,27µM,u,n,x,n,n
Cc1cccc(NC(=O)c2cccc(N3C(=O)C4C5C=CC(C6CC56)C4C3=O)c2)c1 (stereo unspecified),n,n,n,x,n,n
O=C(Nc1ccc2c(c1)OCO2)c1cc(-c2ccncc2)nc2ccccc12,n,n,n,50µM,n,n
O=C(Nc1ccc(Cl)cc1F)C1CC1c1ccccc1 (stereo unspecified),n,n,n,x,n,n
Cc1cccc(C)c1NC(=O)CN(CC(=O)O)CC(=O)O,x,n,45µM,n[12.7 µM],x,x
Cc1c(C(=O)Nc2ccccc2)cn2c(nc3ccccc32)c1C#N,n,n,n,n,n,n
O=C(Nc1cc([N+](=O)[O-])ccc1O)NC1CCS(=O)(=O)C1 (stereo unspecified),n,n,x,15.8µM,n,n
CCOc1ccc(NC(=O)CC2C(=O)N(c3ccccc3)C(=O)N2C2CCCCC2)cc1 (stereo unspecified),x,n,x,n,x,x
CCCCn1c(SCc2ccccc2C#N)nc2c(sc3ccccc32)c1=O,x,n,x,n,x,x
CC(=O)c1ccc(N2CCN(S(=O)(=O)c3ccc4c(c3)CC(C)N4C(=O)C3CCC3)CC2)cc1 (stereo unspecified),x,n,x,n,x,x
Cc1ccc(CNC(=O)c2ccc(CSCc3ccccc3C)o2)cc1,x,n,x,n,x,x
CCN(C(=O)c1cc2c(s1)-c1c(C)cccc1OC2)c1ccccc1F,x,n,x,n,x,x
O=C(Nc1ccc(-c2ccc([N+](=O)[O-])cc2)cc1)c1ccccc1F,n,n,n,50.1µM,n,n
COc1nccnc1NS(=O)(=O)c1ccc(NCc2cc(Br)ccc2O)cc1,n,n,n,45µM,n,n
CCOC(=O)c1nc2cc3n(c(CC(C)C)c-2c1C)CC(C)=C3C,n,n,n,3.2µM,n,n
O=[N+]([O-])c1ccc2nc(NS(=O)(=O)c3ccccc3[N+](=O)[O-])sc2c1,u,n,n,n,n,n
CN(Cc1ccccc1)C(=O)Cn1c(=O)c2cccn2c2ccc(F)cc21,x,n,x,n,x,x
CCCCCC1CC(CC/C(C)=N/NC(N)=O)C(=O)O1 (stereo unspecified),n,n,n,n,n,n
Cc1ccc(C(=O)Oc2ccc(/C=N/NC(N)=O)cc2)cc1,n,n,n,28.2µM,n,n
COc1cccc(/C=N/Nc2nnc(C)n2N)c1OCc1ccccc1Cl,n,n,n,22µM,n,n
Cn1cc(-c2nc3cncnc3n(C3CC3)c2=O)c2ccccc21,x,n,n,n[0.501 µM],x,x
CC(C)C(Sc1nc(-c2ccccc2)cc(-c2ccccc2)c1C#N)C(=O)O (stereo unspecified),18.9µM,n,n,x,n,n
c1ccc(-c2nc(N3CCOCC3)sc2-c2ccccc2)cc1,n,n,n,n,n,n
SMILES,PLK1 PBD block,VDR inh,Sfp inh,G9a inh,MmCpn inh,CCT modulator
O=c1c2ccccc2oc2cc(O)c(C3COCC(CO)C(O)C(O)C3O)c(O)c12 (stereo unspecified),x,x,79µM,x,x,x
FC(F)(F)c1ccccc1NC(=S)Nn1cnnc1,9.47µM,u,20µM,7.08µM,n,n
CN1CCN(S(=O)(=O)c2ccc(NC(=O)c3ccccc3F)cc2)CC1,n,n,n,x,n,n
Cc1ccccc1-n1c(-c2ccc(=O)[nH]n2)n[nH]c1=S,n,n,70.8µM,17.8µM,n,n
CC(C)C[C@@H](CC(=O)N[C@@H](CCCN)CC(=O)N[C@@H]1CCNC[C@H]1C(=O)N[C@H](CC(=O)N[C@@H](CCC(=O)O)CC(=O)O)Cc1c[nH]c2ccccc12)NC(=O)[C@@H]1CCCC[C@H]1N,x,n,n,x,x,x
Cc1cc2nc(-c3ccc(Br)cc3)cc(C(F)(F)F)n2n1,x,n,x,n,x,x
CC(C)(C)NC(=S)NCCc1ccccc1,n,n,n,44.7µM,n,n
Cn1c(SCc2ccc(F)cc2)nc2ccc(C(=O)NCc3ccc(F)cc3)cc21,x,n,x,n,x,x
Oc1ccc(-c2nc(=S)[nH][nH]2)cc1,n,n,u,1.3µM,n,n
O=c1c(CCc2ccccc2)nc2cnc(N3CCOCC3)nc2n1-c1ccccc1,x,n,n,n[0.501 µM],x,x
CCCCCCCCCCCCCCCC(=O)NCCCC(=O)O,x,n,n,x,x,x
CC(C)CNS(=O)(=O)c1ccc(CCC(=O)N2CCN(c3ccc(F)cc3)CC2)cc1,n,n,n,n,n,n
O=C(/C=C/c1ccc([N+](=O)[O-])cc1)N1CCN(S(=O)(=O)c2cccs2)CC1,n,n,n,50.1µM,n,n
CCc1ccc(NC(=O)C(=O)NCC(c2cccnc2)N2CCN(c3ccc(F)cc3)CC2)cc1 (stereo unspecified),x,n,x,u,x,x
O=c1cccccc1NCc1ccccc1,n,n,22µM,10µM,n,n
O=C(CSc1ccc([N+](=O)[O-])cc1)NNC(=O)c1ccccc1F,9.47µM,n,n,50.1µM,n,n
C/C(=N\Nc1cc(-c2ccccc2)nc(-c2ccc(Br)cc2)n1)c1cccc(N)c1,n,n,x,x,x,-65
CCC(Sc1ncc(S(=O)(=O)c2ccc(C)cc2)c(=O)[nH]1)C(=O)Nc1cc(C)ccc1C (stereo unspecified),x,n,x,n,x,x
Cc1nc2nc(C)n(-c3ccccc3)c2s1,u,n,n,12.6µM,n,n
COc1nc(NCCO)nc(Nc2ccccc2F)n1,27µM,n,n,n,n,n
O=C(Cc1cccs1)Nc1c(C(=O)Nc2ccc(F)cc2)oc2ccccc12,x,n,x,n,x,x
COc1cccc(N2CCN(C(=O)C3CCC(CNS(=O)(=O)c4ccc(Br)s4)CC3)CC2)c1 (stereo unspecified),x,n,x,n,x,x
CNc1nc2c(c(=O)n(C)c(=O)n2C)n1CC(O)COc1ccc(OC)cc1 (stereo unspecified),x,n,x,n,x,x
COc1ccc(Cn2nnnc2C(c2cc3ccc(OC)cc3[nH]c2=O)N2CCCCCC2)cc1 (stereo unspecified),n,n,n,8.9µM,n,n
CC(=O)c1ccc(NC(=O)C(Cc2ccccc2)n2cccc2)cc1 (stereo unspecified),13µM,u,n,u,n,n
SMILES,PLK1 PBD block,VDR inh,Sfp inh,G9a inh,MmCpn inh,CCT modulator
Cc1ccc(N2CCN(c3nc4ccc(C(=O)c5ccccc5)cc4n4cnnc34)CC2)c(C)c1,x,n,x,n,x,x
O=C1C=C(Nc2ccccc2O)c2ccccc2C1=O,n,n,u,45µM,n,n
Cc1cccc(-c2nc(CSc3nncn4c3cc3sccc34)c(C)o2)c1,x,n,x,n,x,x
CCOC(=O)N1CCc2c(sc(NCc3ccc(N(CC)CC)cc3)c2C(=O)Nc2cc(OC)ccc2OC)C1,x,n,x,7.08µM,x,x
COc1ccc(/C=N/NC(=O)c2ccc(NC(=O)C3CCCCC3)cc2)cc1O,n,n,79.4µM,n,n,n
O=[N+]([O-])c1cc2c(cc1C=Nc1ccccc1)OCO2,u,u,n,u,n,n
